High-throughput results as filed in PubChem BioAssay.
The list is not random: actives were taken first. Their share in the collection is about 2.4%.
D2 ag-1: agonists of human D2 dopamine receptor (beta-arrestin). P14416. DiscoveRx PathHunter D2 beta-arrestin, luminescence, 90 min; 100% = 57 uM dopamine signal. activation, % (no concentration beside the values). hit rate 0.084% among 360,000; in the data active means activation above about 40%; inconclusive means between about 15% and that limit
Target sequence (P14416 whole entry, looked up): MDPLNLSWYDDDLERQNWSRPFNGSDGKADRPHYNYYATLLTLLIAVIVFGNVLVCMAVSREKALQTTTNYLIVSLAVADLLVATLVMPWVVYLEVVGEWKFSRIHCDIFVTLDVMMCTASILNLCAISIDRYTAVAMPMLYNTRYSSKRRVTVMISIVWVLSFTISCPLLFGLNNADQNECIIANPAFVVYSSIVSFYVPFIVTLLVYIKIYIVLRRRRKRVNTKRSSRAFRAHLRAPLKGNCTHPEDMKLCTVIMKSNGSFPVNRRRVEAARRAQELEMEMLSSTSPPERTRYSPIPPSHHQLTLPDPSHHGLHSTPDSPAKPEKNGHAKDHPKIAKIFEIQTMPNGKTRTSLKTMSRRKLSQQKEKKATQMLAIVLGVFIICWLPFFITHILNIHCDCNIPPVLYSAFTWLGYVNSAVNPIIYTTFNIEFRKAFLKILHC
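Agonist mode: compounds alone added to overnight-plated D2 PathHunter cells for 90 min at 37 C, with 57 uM final dopamine (EC100) defining full response. Beta-arrestin recruitment detected by chemiluminescent reagent, read after 1 h at ambient temperature.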
D2 PAM-1: positive allosteric modulators of human D2 dopamine receptor | hit rate 0.34% among 340,000 | potentiation, % at 10 µM | P14416 | HEK293 T-REx D2, calcium flux, EC20 dopamine potentiation | AID 485347;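 active means potentiation over 3 SD above the plate norm, cut at about 30% in these data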
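Tetracycline-induced HEK293 T-REx cells force-coupled to calcium signalling expressed D2; compounds were pin-added after a 10 s baseline, read kinetically 180 s, then an EC20 dopamine challenge followed with a further 180 s calcium read.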
D2 antag: antagonizes the human D2 dopamine receptor; AID 485344; P14416; hit rate 2% among 340,000; inhibition, % at 10 µM; HEK293 TREx D2 cells, calcium flux, dopamine EC80; in the data active means inhibition above about 30%; inactive means below that, where a call was filed
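Tetracycline-induced HEK293 T-REx cells expressing D2 force-coupled to calcium signalling were dye-loaded, exposed to compound for 180 s, then challenged with an EC80 of dopamine; calcium flux was followed kinetically for a further 180 s.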
D2 PAM-2: human D2 receptor positive allosteric modulation; P14416; DiscoveRx D2 beta-arrestin cells, luminescence, 90 min; 100% = 57 uM dopamine signal; potentiation, % (no concentration beside the values); hit rate 0.23% among 360,000; AID 624464; in the data active means potentiation above about 50%; inconclusive means mostly about 30% to 49%
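D2 cells co-treated with compound plus 50 nM dopamine (EC20) for 90 min at 37 deg C to detect potentiation. Beta-arrestin recruitment was read as enzyme-fragment luminescence after 1 h at ambient temperature. Full response was set by 57 uM dopamine.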
D2 ag-2: D2 dopamine receptor (human) agonism | P14416 | HEK293 T-REx D2 cells, calcium flux agonist mode | activation, % at 2 µM | hit rate 0.53% among 340,000 | AID 485358;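 active means activation over 3 SD above normal in the single-dose calcium agonist read, cut at about 30% in these data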
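Agonism scored from kinetic calcium signal (1 read/sec, 180 s) following compound pin transfer, after a 10 s baseline. Cells: HEK293 Trex line expressing inducible D2 receptor coupled to calcium, dye-loaded after overnight culture at 30 C.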
Each line names hits and unclear results; the compound was inactive in the other large screens.

CC(O)CNCCCOc1cccc(C(F)(F)F)c1 (centres undefined)	D2 antag 34
COc1ccc(-c2cc(C(F)(F)F)nc(N3CCCCCC3)n2)cc1	none
COc1cc(NC(=O)COC(=O)CCCC2=NS(=O)(=O)c3ccccc3N2)cc(OC)c1	none
C/C(=N/O)c1c(O)c(C)c(-c2ccccc2)n(-c2ccccc2)c1=O	none
CCN(CC(=O)Nc1ccc2c(c1)OCCO2)C(=O)COc1cc(C)ccc1Cl	D2 antag 33
Cc1ccc(NNC(=O)c2c(C)noc2C)cc1Cl	none
Cc1nc(-c2ccc(F)cc2)c(CC(=O)N(C)CC(=O)Nc2ccc(Br)cc2C)s1	D2 antag 58
O=C(COC(=O)/C=C/c1ccc(Cl)cc1)Nc1ccccc1	D2 PAM-1 41
CSc1ccc(/C=N\Nc2nncn2N)cc1	D2 ag-1 43
Cc1cccc(-n2c(CNC(=O)c3ccc(S(=O)(=O)N4CCCC4)cc3)n[nH]c2=S)c1	none
COC(=O)C(C)n1cnc2c(nnn2-c2ccccc2)c1=O (centres undefined)	D2 antag 31
Cc1ccc(NC(=O)Cc2ncc(C(F)(F)F)cc2Cl)cc1Cl	D2 antag 44
COc1ccc([C@H]2CC(=O)C=C(c3ccc(F)nc3)C2)cc1OC	none
CN(CC(=O)Nc1ccccc1Cl)C(=O)COC(=O)c1ccc([N+](=O)[O-])cc1Cl	D2 ag-1 inconclusive, D2 PAM-2 53
Cc1cccc(-c2nc(CSc3nc4c(c(=O)[nH]3)CCC4)c(C)o2)c1	D2 antag 43
O=C(COc1ccc(Br)cc1)NCC1COc2ccccc2O1 (centres undefined)	D2 antag 33
CC(NC(=O)CCC(=O)NC(C)c1ccccc1)c1ccccc1 (centres undefined)	none
CCc1ccc(-c2cc(C)no2)cc1S(=O)(=O)NCCCN1CCN(c2ccccc2)CC1	D2 antag 51, D2 ag-2 72
Cc1ccn2c(NC3CCCC3)c(-c3ccncc3)nc2c1	D2 PAM-1 30.0
CC(C)(C)OC(=O)N1CCC(c2c(C(=O)O)cnn2-c2ccccc2Cl)CC1	none
Cn1cc(CN2CCCC(C(=O)c3cc(F)ccc3F)C2)c2ccccc21 (centres undefined)	none
O=C(Cc1ccccc1)NN1C(=O)/C(=C/c2ccccc2C(=O)O)SC1=S	D2 antag 31
COc1ccc(Cn2c(SCc3ccc(C(=O)NCc4ccccc4F)cc3)nc3cccnc32)cc1	none (no result: D2 ag-1, D2 antag, D2 PAM-2)
CCCN(CCC)C(=O)CCS(=O)(=O)c1cccc2nsnc12	none
CC1CCCN(C(=O)CSc2nnc(-c3ccc(S(=O)(=O)N4CCOCC4)cc3)n2C)C1 (centres undefined)	none
Cc1cc(NC(=O)COC(=O)c2cccc(O)c2)no1	none
O=C(c1ccccc1)N(Cc1ccco1)C1CCS(=O)(=O)C1 (centres undefined)	D2 antag 37
COc1ccc(OC)c(NC(=O)c2cc3oc4ccccc4c3cc2O)c1	D2 PAM-2 inconclusive
Cc1ccc(Cl)c(OCC(=O)Nc2ccc3c(c2)OCCO3)c1	none
COc1ccc2sc(N(CCN(C)C)C(=O)/C=C/c3cccs3)nc2c1	D2 antag 36
c1ccc2c(c1)CCCN2Cc1nnnn1CC1CCCO1 (centres undefined)	D2 PAM-1 32
CCC(C)NCCOc1ccc(C)cc1[N+](=O)[O-] (centres undefined)	D2 antag 53.7
O=C(CC1NCCc2ccccc21)Nc1ccc(Cl)cc1 (centres undefined)	D2 antag 44
CCN1CCN(C2CC(=O)NC2=O)CC1 (centres undefined)	none (no result: D2 ag-1, D2 PAM-2)
COc1ccc(S(=O)(=O)N2CCN(C(=O)c3oc4ccccc4c3C)CC2)cc1	none
CN(C)c1ccc(C(c2nnnn2C(C)(C)C)N2CCc3ccccc3C2)cc1 (centres undefined)	none (no result: D2 ag-1, D2 PAM-2)
O=C(C[n+]1ccc(-c2ccccc2)cc1)Nc1ccc([N+](=O)[O-])cc1	D2 antag 37
CCCN1C2CCCC1CC(NC(=O)c1ccc(Br)cc1)C2 (centres undefined)	none
Cc1csc(NC(=O)C2CCCN(S(=O)(=O)c3ccc(Br)s3)C2)n1 (centres undefined)	D2 antag 38
CCOC(=O)c1c(CN2CCN(CC#N)CC2)n(C)c2cc(Br)c(OC)cc12	none
Cc1ccc(Nc2nnc(C)c(=O)[nH]2)cc1	D2 antag 43
Cc1nc2ccc(NC(=O)c3ccc([N+](=O)[O-])cc3[N+](=O)[O-])cc2s1	D2 ag-1 inconclusive, D2 PAM-2 51.6
COc1ccc(OC)c(CN2CCCC(C(=O)c3ccccc3SC)C2)c1 (centres undefined)	D2 antag 50.7
CCCCn1c(SCC(=O)c2ccc(O)cc2O)nc2cc(S(N)(=O)=O)ccc21	D2 antag 31.6
Cc1nn(C)c(C)c1N1C(=O)c2cccc3c(N)ccc(c23)C1=O	D2 ag-2 115
O=C(c1ccc(=O)[nH]c1)N1CCN(S(=O)(=O)c2ccc(Cl)cc2)CC1	none
CCN1C(=O)c2ccccc2S(=O)c2ccc(C(=O)NCc3ccc(OC)cc3)cc21 (centres undefined)	D2 antag 81
O=C(CC1SC(N2CCCCC2)=NC1=O)Nc1ccc(C(=O)O)cc1 (centres undefined)	none
CC(=O)Nc1ccc(NC(=O)Cn2cc3c(n2)CCCC3)cc1	none
Cc1noc(C)c1COC(=O)CCOc1ccccc1	none
COc1ccc(NC(=O)c2cccc(NC(=O)c3ccccc3)c2)c(OC)c1	none
COC(=O)C(N)Cc1ccc(Cl)cc1 (centres undefined)	none
O=C(Cc1ccc(Cl)cc1)Nc1ccc(-c2cc3ccccc3oc2=O)c(Cl)c1	D2 antag 46
Oc1ccccc1NCC(O)Cn1ccc2ccccc21 (centres undefined)	D2 PAM-2 58
Cc1ccccc1-c1nc(CN(Cc2c(C)nn(C)c2C)C2CC2)c(C)o1	D2 antag 30
CC1CN(CCOCCSc2ccc(Cl)cc2)CC(C)O1 (centres undefined)	D2 antag 50
C=CCC(NCc1ccccc1)c1ccc(OC)cc1 (centres undefined)	none
O=C(NCCc1ccccc1)c1ccc(CS(=O)(=O)c2ccc(Cl)cc2)o1	D2 antag 31
COc1cc(/C=C2/SC(=Nc3ccc(O)cc3)NC2=O)cc(OC)c1O	D2 ag-2 51
CCc1sc(C(=O)NC(C)C2CCCO2)cc1Br (centres undefined)	none
Cc1ccc(C(=O)OCc2nnc(-c3ccccc3)o2)o1	D2 PAM-1 32
O=C1c2cccc3c([N+](=O)[O-])ccc(c23)C(=O)N1c1ccccn1	D2 ag-1 inconclusive, D2 PAM-2 inconclusive
Cc1ccc(SCCNS(C)(=O)=O)cc1	D2 PAM-1 35.9
O=C(CN1CCN(Cc2ccccc2)CC1)N1CCCc2ccccc21	D2 antag 32
COc1ccc(-n2ncc3c(NCc4ccco4)ncnc32)cc1	none
CC1CN(CN2C(=O)c3ccccc3C2=O)CC(C)O1 (centres undefined)	none
Cc1nonc1OCCN1CCN(c2ccccc2[N+](=O)[O-])CC1	D2 antag 53
